Test results: PubChem BioAssay (NCATS)
Records with an inconclusive call do not appear. Calls of active or inactive are those of the source. Calls come from the whole dose curve; as a rule, active = well fitted cell-killing curve with a large enough effect; inconclusive = small, poorly fitted or top-dose-only effect; inactive = no such curve, though single readings can be large or run the other way.

Assay: qHTS of pediatric cancer cell lines to identify multiple opportunities for drug repurposing: Primary screen for Rh41 cells (AID 1347108); note: nearly all actives have a fitted effect of over 70% in size;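 for activity change, negative = cytotoxic: luminescence drop marks cytotoxic hits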
Details: Rh41 rhabdomyosarcoma viability, CellTiter-Glo luminescence, 48 h; series mostly up to 46 µM; activity change, negative = cytotoxic: at the top concentration
Summary of the method: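 CRCs from 8- or 11-point titrations (lowest final 0.59 nM NPC, 0.78 nM MIPE). Cell viability: CellTiter-Glo after 48 h incubation, 15 min room-temperature development, luminescence imaging.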
Potency is the fitted concentration of half-maximal effect.

SMILES	activity change, negative = cytotoxic	Potency
COc1ccccc1N1CCN(CCCNc2cc(=O)n(C)c(=O)n2C)CC1	24.9% (inactive)	
COc1cc(N2CCC(N3CCN(C)CC3)CC2)ccc1Nc1ncnc(Nc2ccccc2S(=O)(=O)C(C)C)n1		5.26 µM (active)
N[C@H](CSC(c1ccccc1)(c1ccccc1)c1ccccc1)C(=O)O	-10.6% (inactive)	
CC[C@H]1OC(=O)[C@H](C)[C@@H](O[C@H]2C[C@@](C)(OC)[C@@H](O)[C@H](C)O2)[C@H](C)[C@@H](O[C@@H]2O[C@H](C)C[C@H](N(C)C)[C@@H]2O)[C@](C)(O)C[C@@H](C)CN(C)[C@H](C)[C@@H](O)[C@]1(C)O	16.6% (inactive)	
OC[C@H]1O[C@@H](Oc2cc(O)cc(C=Cc3ccc(O)cc3)c2)[C@H](O)[C@@H](O)[C@H]1O	9.86% (inactive)	
NC(=O)c1ccc2nc(-c3ccc(Oc4ccc(Cl)cc4)cc3)[nH]c2c1	-27.7% (inactive)	
O=c1ccn([C@@H]2O[C@H](CO)[C@H](O)[C@H]2O)c(=O)[nH]1	26.3% (inactive)	
COC1CCC(N(C(=O)C2CCC(C)CC2)c2cc(C3=CCCCC3)sc2C(=O)O)CC1 (centres undefined)	4.3% (inactive)	
CN(C)CCC(c1ccccc1)c1ccccn1 (centres undefined)	16.7% (inactive)	
CC=CC(=O)N(CC)c1ccccc1C	21.2% (inactive)	
CCC(CC)[C@H](NC(C)=O)[C@@H]1[C@H](O)[C@@H](C(=O)O)C[C@@H]1N=C(N)N	-4.39% (inactive)	
CC(C)(C)COc1ccc(-n2cc(C(=O)O)cn2)cc1C#N	12.3% (inactive)	
COc1cc(NC(=O)c2ccc(-c3ccc(Cl)cc3)o2)cc(OC)c1		7.43 µM (active)
c1cc(-c2sc(-c3ccncc3)c(-c3ccncc3)c2-c2ccncc2)ccn1	14.9% (inactive)	
